This is an account of results in PubChem BioAssay (EPA / NIEHS).

“And” between values parts separate entries of the source, which are not always exact repeats. Equal values may be shown once. Some structures have more than one record in an assay (separate samples or runs), and their calls can disagree. The source made the active and inactive calls. Rule for the calls: active = hit-call score of the fitted dose curve at least 0.9, where 1 is the maximum; inactive = score below 0.9.

The nature of this assay: ATG_PPRE_CIS: Attagene CIS-FACTORIAL HepG2 Assay for human Peroxisome Proliferator-activated Response Element (PPRE) (AID 2282958). The conditions noted are these: HepG2 PPRE cis-element reporter, Attagene transcription factor profiling; actives raise or lower the signal. Here is the method:
ATG_CIS is a cell-based, multiplexed-readout assay that uses HepG2, a human liver cell line, with measurements taken at 24 hours after chemical dosing in a 24-well plate.ATG_PPRE_CIS is one of 52 assay component(s) measured or calculated from the ATG_CIS assay. It is designed to make measurements of mRNA induction, a form of inducible reporter, as detected with fluorescence intensity signals by Reverse transcription polymerase chain reaction (RT-PCR) and Capillary electrophoresis technology.Data from the assay component ATG_PPRE_CIS was analyzed into 1 assay endpoint. This assay endpoint, ATG_PPRE_CIS, was analyzed with bidirectional fitting relative to DMSO as the negative control and baseline of activity. Using a type of inducible reporter, measures of mRNA for gain or loss-of-signal activity can be used to understand the reporter gene at the transcription factor-level as they relate to the gene PPARA and PPARD and PPARG. Furthermore, this assay endpoint can be referred to as a primary readout, because this assay has produced multiple assay endpoints where this one serves a reporter gene function. To generalize the intended target to other relatable targets, this assay endpoint is annotated to the nuclear receptor intended target family, where the subfamily is non-steroidal.
Human liver HepG2 cells are transiently transfected with multiple reporter transcription units (MRTUs) in 6-well plates using FuGene 6 reagent (Roche; 3 ml FuGene/1 mg DNA). The MRTU constructs are regulated by a cis-regulating element (promoter). […] A major difference between the CIS and TRANS system is that in CIS activities of endogenous TFs are measured, whereas the TRANS assay evaluates changes in activities of exogenous, chimeric NR-Gal4 proteins. […] At the end of 24 hour incubation, total RNA was isolated using TriZol reagent (Invitrogen). The isolated RNA is then reverse-transcribed using oligo(dT) primer and Mo-MLV reverse transcriptase (Invitrogen) with DNAse I (Ambion) treatment for 30 min. The one-tenth of the produced cDNA was amplified by PCR using Taq DNA polymerase (Invitrogen) and two reporter sequence-specific primers. The PCR products were fluorescently labeled by primer extension with 6-arboxyfluorescein (6-FAM) 5'-labeled reporter sequence-specific primer (2 min at 95 C, 20 s at 68 C and 10 min at 72 C) and these products were digested with 5U of HpaI (New England Biolabs) for 2h at 37 C. The fragments were purified using Qiaquick PCR columns (Qiagen), analyzed on an ABI 3130xL genetic analyzer (Applied Biosystems) with peak positions identified by using a set of X-rhodamine (ROX)-labeled MapMarker1000 molecular weight standards (BioVentures). The raw capillary electrophoresis data was processed using Attagraph software (Attagene).
For the compound `CS/C(C)=N/OC(=O)N(C)SN(C)C(=O)O/N=C(\C)SC`, the outcome was inactive.

Consider `COP(N)(=O)SC` (stereo not given), for which the compound was called inactive.

A word on the AC50: it is the midpoint of the concentration-response curve, whichever way the signal moves. As for `CCOC(=O)CC(SP(=S)(OC)OC)C(=O)OCC` (stereo not given), the AC50 was 83.1 µM (active) and 32.5 µM (active).

Consider `Cc1ccc(-c2c(Cl)nc(C#N)n2S(=O)(=O)N(C)C)cc1`, for which the half-maximal activity concentration (AC50) was 11.9 µM (active).

On to `CCON=C(CC)C1=C(O)CC(c2c(C)cc(C)cc2C)CC1=O` (stereo not given), for which the compound was called inactive.

Take `CCCCNC(=O)OCC#CI`: the outcome was inactive and the AC50 was 26.3 µM (active).

As to `N#Cc1nn(-c2c(Cl)cc(C(F)(F)F)cc2Cl)c(N)c1S(=O)C(F)(F)F` (stereo not given), the compound was classed as inactive and the half-maximal activity concentration (AC50) was 22.8 µM (active).

`C#CCOS(=O)OC1CCCCC1Oc1ccc(C(C)(C)C)cc1` (stereo not given): the compound was classed as inactive.

Consider `OC(c1ccc(Cl)cc1)(c1cncnc1)c1ccccc1Cl` (stereo not given), for which the outcome was inactive.

For `CCCN(CCC)c1c([N+](=O)[O-])cc(S(N)(=O)=O)cc1[N+](=O)[O-]`, the outcome was inactive.

As to `COC(=O)N(OC)c1ccccc1COc1ccn(-c2ccc(Cl)cc2)n1`, the AC50 is 0.343 µM (active).

Take `CC(C)Oc1cc(-n2nc(C(C)(C)C)oc2=O)c(Cl)cc1Cl`: the call was inactive.

As for `CNC(=O)ON=CC(C)(C)SC`, the compound was called inactive.

With `CC1COC(Cn2cncn2)(c2ccc(Oc3ccc(Cl)cc3)cc2Cl)O1` (stereo not given), the AC50 is 3.17 µM (active).

For `Fc1ccc(Oc2ccnc3cc(Cl)cc(Cl)c23)cc1`, the AC50 is 2.17 µM (active).

`CO/C=C(/C(=O)OC)c1ccccc1Oc1cc(Oc2ccccc2C#N)ncn1`: the outcome was inactive.

Take `C=CC1(C)OC(=O)N(c2cc(Cl)cc(Cl)c2)C1=O` (stereo not given): the result was inactive.

Take `COc1nc(C)nc(NC(=O)NS(=O)(=O)c2ccccc2CCC(F)(F)F)n1`: the call was inactive.

With `CC(C)C1(C)N=C(c2nc3ccccc3cc2C(=O)O)NC1=O` (stereo not given), the outcome was inactive.

For `N#Cc1cc(Br)c(O)c(Br)c1`, the AC50 was 21.1 µM (active).

As to `CN(C)C(=S)SSC(=S)N(C)C`, the result was inactive.

Consider `CCCC1COC(Cn2cncn2)(c2ccc(Cl)cc2Cl)O1` (stereo not given), for which the result was inactive.

As for `COc1nc(NC(C)C)nc(NC(C)C)n1`, the compound was classed as inactive.

As for `Cc1c(F)c(F)c(COC(=O)C2C(/C=C(\Cl)C(F)(F)F)C2(C)C)c(F)c1F` (stereo not given), the call was inactive.

In the case of `CCOc1cc(Oc2ccc(C(F)(F)F)cc2Cl)ccc1[N+](=O)[O-]`, the AC50 was 13.7 µM (active).

Take `CCNc1nc(Cl)nc(NC(C)C)n1`: the result was inactive.

In the case of `CC1=C(C(=O)Nc2ccccc2)SCCO1`, the outcome was inactive.

Turning to `COC(=O)C(C)Oc1ccc(Oc2ccc(Cl)cc2Cl)cc1` (stereo not given), the AC50 was 18.7 µM (active) and 11 µM (active) and 23 µM (active).

As for `CON(C)C(=O)Nc1ccc(Cl)c(Cl)c1`, the compound was called inactive and the AC50 was 69.6 µM (active).

On to `CCOC(=O)C(Cl)Cc1cc(-n2nc(C)n(C(F)F)c2=O)c(F)cc1Cl` (stereo not given), for which the result was inactive.

Turning to `COc1cnc(OC)n2nc(NS(=O)(=O)c3c(OCC(F)F)cccc3C(F)(F)F)nc12`, the result was inactive.

On to `O=C(O)COc1nc(Cl)c(Cl)cc1Cl`, for which the AC50 is 50 µM (active).

Take `O=C(Nc1ccccc1)Nc1ccnc(Cl)c1`: the AC50 was 22.6 µM (active).

For the compound `CCCCC(CC)COC(=O)c1ccccc1C(=O)OCC(CC)CCCC` (stereo not given), the concentration at half-maximal activity (AC50) is 17.5 µM (active).

Regarding `N#CC(CCc1ccc(Cl)cc1)(Cn1cncn1)c1ccccc1` (stereo not given), the call was inactive.

For the compound `COc1ccc(C(c2ccc(OC)cc2)C(Cl)(Cl)Cl)cc1`, the compound was called inactive.

Regarding `CCc1nn(C)c(C(=O)NCc2ccc(C(C)(C)C)cc2)c1Cl`, the AC50 was 0.462 µM (active).
